Measured values reported in PubChem BioAssay (NCI).
This is part of a sample that, as a whole, favours compounds with a hit. Of some 79,000 tested, about 15% had one in any assay. A number with no mark means an inactive call. Rule as the data show it: active = growth inhibition above about 70%; inactive = the rest.

experiment: NCI Yeast Anticancer Drug Screen. Data for the bub3 strain (AID 167); settings: S. cerevisiae bub3 mutant strain, at 50.0 µM, hits give high values
In short: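 Whole-cell yeast assay. The mutant strain was incubated with compounds, and growth inhibition was determined by comparison with vehicle-treated cells.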

Row | SMILES | growth inhibition [%]
1 | CCCCCCC(O)CCCCCCCCCCCO (configuration not stated) | 10.2
2 | C=C(C)CCC[C@@H](C)C1CCC2(C)[C@@H]3CCC4C(C)(C)[C@@H](O)CC[C@@]45C[C@@]35CC[C@]12C (some centres not stated) | 18
3 | OC(c1cc(-c2ccccc2)nc2c1ccc1ccccc12)C1CCCCN1 (configuration not stated) | 11.6
4 | COc1ccc2c(c1)C(=O)[C@@](Nc1ccc(C=O)cc1)(OC)[C@@](OC)(c1ccc([N+](=O)[O-])cc1)O2 | -9.45
5 | CC(C)C1CCC(=O)CC1 | 0.75
6 | CN(C)S(=O)(=O)N1CCCc2ccccc21 | 31.1
7 | CCC(O)(c1ccc(OC)cc1)C(O)(CC)c1ccc(OC)cc1 (configuration not stated) | 5.85
8 | CN1C(c2ccccc2)=C(C#N)C(=O)CC(c2ccc(Cl)cc2)N1C (configuration not stated) | -15.8
9 | ClC(c1ccccc1)c1cccc2ccccc12 (configuration not stated) | 11.8
10 | CCCCCCCCC(=O)OCC(=O)c1ccc(-c2ccccc2)cc1 | 3.3
11 | Nc1nc(N)c2c(n1)CCC(CNc1ccc(C(=O)NC(CCC(=O)O)C(=O)O)cc1)C2 (configuration not stated) | -3.8
12 | CCCCOC(=O)C1(C(=O)OCCCC)CC1 | -3.75
13 | N#CCc1ccc(-c2ccccc2)cc1 | -19.6
14 | CC(C)NCc1ccccc1Sc1ccccc1CNC(C)C | 11.4
15 | C/C(=N/NC(N)=O)C1CCC(C)CC1 (configuration not stated) | 8.2
16 | C=CCCCCCCCCC(=O)NCC1CC1 | -27.9
17 | Nc1ncnc2c1ncn2C1C=CC(COS(N)(=O)=O)C1 (configuration not stated) | 13.9
